The source made the active and inactive calls. Unless noted, no rule for the calls is given here.
Tests used:
[1] = resazurin metabolic signal in HepG2 cells – cell-based, resazurin fluorescence, 24 h, PK04 Diversity Set, profiling panel (AID 1172); settings: HepG2 viability, higher = more signal
[2] = budding yeast growth changes without added modifier – OD600, strain BY4716, 24 h, basal condition, primary screen (AID 1173); settings: S. cerevisiae BY4716 growth, OD600, 24 h; higher = more signal, called active from +8 up or from −8 down
[3] = viability profiling in MM1S myeloma cells – cell-based, resazurin fluorescence, basal, 24 h, PK04 Diversity Set, profiling panel (AID 1174); settings: higher = more signal, called active from +8 up or from −8 down;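 also: MM1S multiple myeloma cell line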
[4] = biological target: Dihydroorotate dehydrogenase (quinone), mitochondrial (Plasmodium falciparum (isolate 3D7)) (UniProt Q08210); test: inhibition of P. falciparum DHODH – biochemical, C-terminal His tag, absorbance 600 nm, primary screen (AID 1175); settings: PfDHODH enzyme, DCIP absorbance 600 nm; higher = more signal, called active from +8 up or from −8 down;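 also: recombinant parasite enzyme with a five histidine tag at its C terminus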
[5] = inhibition of PAO1 biofilm formation – strain PAO1, LB-PBS medium, absorbance 600 nm, primary screen (AID 1176); settings: P. aeruginosa PAO1 growth/biofilm, A600, 12 h; higher = more signal
[6] = growth modulation of vineyard yeast isolate – strain RM11-1a, OD600, basal, 24 h, primary screen (AID 1177);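 also: cultures grown under basal conditions with no added stressor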; settings: S. cerevisiae RM11-1a growth, OD600, 24 h; higher = more signal, called active from +8 up or from −8 down
[7] = growth of efflux-deficient E. coli DRC39 – strain DRC39, OD650, 24 h, E. coli filamentation inducers, primary screen (AID 1178);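 also: growth measured as culture turbidity by optical density at 650 nm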; settings: E. coli DRC39 acrAB, higher = more signal, called active from +8 up or from −8 down
[8] = growth of efflux-deficient E. coli DRC39 – strain DRC39, OD650, 48 h, E. coli filamentation inducers, primary screen (AID 1179);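 also: screen aims at cell division blockers that make cells filament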; settings: E. coli DRC39 delta-acrAB growth, higher = more signal, called active from +8 up or from −8 down
[9] = viability profiling in RPMI8226 myeloma cells – cell-based, resazurin fluorescence, basal, 24 h, PK04 Diversity Set, profiling panel (AID 1180); settings: higher = more signal;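 also: RPMI8826 multiple myeloma cell line at 5000 cells per well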
[10] = biological target: E3 ubiquitin-protein ligase XIAP (Homo sapiens) (UniProt P98170); test: small molecules binding XIAP protein – biophysical, small-molecule microarray, fluorescence 635 nm, primary screen (AID 1181); settings: higher = more signal;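 also: score merges 667 nm emission and signal to noise over triplicate slides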
[11] = test system: XIP peptide (Xip251-270) binding; test: XIP fragment 251-270 binding compounds – biochemical, small-molecule microarray, fluorescence 635/667 nm, 0.1 µg/mL protein, primary screen (AID 1182); settings: fluorescent protein binding, 635 nm, higher = more signal, called active from +8 up or from −8 down
XIP peptide (Xip251-270) = test: compounds binding XIP fragment 251-270 – biochemical, small-molecule microarray, fluorescence 635/667 nm, 0.5 µg/mL protein, primary screen (AID 1183); settings: fluorescence 635 nm, higher = more signal
[12] = blood-stage malaria parasite viability loss – strain 3D7, DAPI fluorescence, 100 nL, primary screen (AID 1184);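 also: parasites grown inside human red blood cells in medium with human serum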; settings: P. falciparum 3D7 growth, 3 d, higher = more signal
[13] = biological target: Homeobox protein Hox-A13 (Mus musculus) (UniProt Q62424); test: disruptors of Hoxa13 oligonucleotide interaction – biochemical, fluorescence polarization, labeled oligonucleotide, primary screen (AID 1185); settings: Hoxa13:DNA binding, 15 min, higher = more signal, called active from +8 up or from −8 down
Chain of Homeobox protein Hox-A13 (Mus musculus) (Q62424 whole entry, looked up): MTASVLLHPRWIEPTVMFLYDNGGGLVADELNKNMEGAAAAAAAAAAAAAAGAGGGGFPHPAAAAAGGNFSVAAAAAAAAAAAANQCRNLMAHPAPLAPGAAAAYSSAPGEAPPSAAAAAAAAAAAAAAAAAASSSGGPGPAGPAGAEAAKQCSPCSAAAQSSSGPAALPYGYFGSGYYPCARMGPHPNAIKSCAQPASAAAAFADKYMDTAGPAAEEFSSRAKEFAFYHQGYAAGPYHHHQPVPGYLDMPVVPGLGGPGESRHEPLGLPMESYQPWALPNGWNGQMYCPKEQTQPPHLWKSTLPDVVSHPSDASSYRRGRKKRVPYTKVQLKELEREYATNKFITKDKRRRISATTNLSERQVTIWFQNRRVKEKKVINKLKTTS

Chain of Dihydroorotate dehydrogenase (quinone), mitochondrial (Plasmodium falciparum (isolate 3D7)) (Q08210 whole entry, looked up): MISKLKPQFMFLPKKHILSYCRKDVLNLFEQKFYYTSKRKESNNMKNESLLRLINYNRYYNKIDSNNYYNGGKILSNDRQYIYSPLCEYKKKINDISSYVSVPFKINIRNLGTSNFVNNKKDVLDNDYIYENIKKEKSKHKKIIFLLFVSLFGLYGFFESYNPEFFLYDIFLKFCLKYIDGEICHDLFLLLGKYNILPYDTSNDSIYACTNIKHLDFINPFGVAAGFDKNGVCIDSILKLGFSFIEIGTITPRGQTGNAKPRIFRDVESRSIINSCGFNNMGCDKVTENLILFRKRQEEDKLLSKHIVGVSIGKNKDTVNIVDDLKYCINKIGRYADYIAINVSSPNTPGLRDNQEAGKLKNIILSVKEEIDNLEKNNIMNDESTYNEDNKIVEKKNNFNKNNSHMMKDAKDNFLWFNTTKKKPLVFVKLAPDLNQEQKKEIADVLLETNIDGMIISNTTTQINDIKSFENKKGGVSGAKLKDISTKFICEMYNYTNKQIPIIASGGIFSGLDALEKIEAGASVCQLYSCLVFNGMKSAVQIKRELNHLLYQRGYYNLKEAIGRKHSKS
Chain of E3 ubiquitin-protein ligase XIAP (Homo sapiens) (P98170 whole entry, looked up, the tested form may be a part): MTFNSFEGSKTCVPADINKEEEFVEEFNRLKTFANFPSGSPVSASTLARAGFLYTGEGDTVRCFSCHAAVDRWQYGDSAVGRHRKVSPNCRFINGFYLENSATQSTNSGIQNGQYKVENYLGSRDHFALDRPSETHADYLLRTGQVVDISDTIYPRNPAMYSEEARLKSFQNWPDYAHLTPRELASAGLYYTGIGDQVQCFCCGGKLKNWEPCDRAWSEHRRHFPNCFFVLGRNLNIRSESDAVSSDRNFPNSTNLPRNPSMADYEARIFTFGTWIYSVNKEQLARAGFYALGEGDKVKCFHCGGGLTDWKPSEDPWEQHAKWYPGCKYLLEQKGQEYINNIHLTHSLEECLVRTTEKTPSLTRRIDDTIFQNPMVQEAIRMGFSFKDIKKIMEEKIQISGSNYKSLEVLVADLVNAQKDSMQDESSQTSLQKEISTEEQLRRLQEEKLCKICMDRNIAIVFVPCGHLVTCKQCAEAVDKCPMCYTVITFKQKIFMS

SMILES	z-score [1]	z-score [2]	z-score [3]	composite z-score [4]	z-score [5]	z-score [6]	z-score [7]	z-score [8]	z-score [9]	composite z-score [10]	composite z-score [11]	composite z-score (XIP peptide (Xip251-270))	z-score [12]	z-score [13]
O=C1[C@H]2[C@H]3[C@H](O)[C@H](O)CC(=NO[C@@H]4O[C@H](CO)[C@@H](O)[C@H](O)[C@H]4O)[C@H]3CC[C@H]2C(=O)N1Cc1ccccc1	0.835	-0.816 (inactive)	-0.183 (inactive)	-0.592 (inactive)	-0.0728 (inactive)	-1.1 (inactive)	-0.395 (inactive)	0.355 (inactive)	0.797	0.0153	-0.175 (inactive)	0.588	-1.19	-1.28 (inactive)
CCOC(=O)[C@H](CC(C)C)NC(=O)CCC1CC(OC(=O)NCc2cccc3ccccc23)CC2(CCCC(COC(=O)NCCN3CCOCC3)O2)O1 (some centres undefined)	1.29	-0.996 (inactive)	1.09 (inactive)	-0.247 (inactive)	0.131 (inactive)	-0.613 (inactive)	-0.404 (inactive)	-0.88 (inactive)	1.19	-0.0143	0.0634 (inactive)	0.464	-1.71	-4.01 (inactive)
COC(=O)[C@H](C)NC(=O)CCC1CC(OC(=O)NCc2ccc3c(c2)OCO3)CC2(CCCC(COC(=O)NCCOc3ccccc3)O2)O1 (some centres undefined)	0.658	-0.565 (inactive)	-0.951 (inactive)	-1.61 (inactive)	0.875 (inactive)	-1.31 (inactive)	-0.388 (inactive)	-0.915 (inactive)	0.891	-0.105	-0.045 (inactive)	0.588	-1.79	-2.45 (inactive)
CC(=O)OC[C@H]1O[C@@H](ON=C[C@@H](C)[C@H](OCc2ccccc2)C(C)C)[C@H](OC(C)=O)[C@@H](OC(C)=O)[C@@H]1OC(C)=O	-1.04	0.0426 (inactive)	-2.37 (inactive)	-0.269 (inactive)	1.01 (inactive)	-0.519 (inactive)	0.153 (inactive)	0.722 (inactive)	-0.8	-0.162	-0.182 (inactive)	0.0517	0.317	-4.44 (inactive)
C#CCCCON=C1C[C@@H](O)[C@@H](O)[C@@H]2[C@@H]3C(=O)N(CCC(=O)OCC)C(=O)[C@@H]3CC[C@@H]12	-0.0517	-0.395 (inactive)	-1.01 (inactive)	0.175 (inactive)	-0.0485 (inactive)	-0.538 (inactive)	0.122 (inactive)	0.529 (inactive)	-0.739	-0.212	-0.349 (inactive)	0.365	0.165	-5.09 (inactive)
CCOC(=O)NN=C1C[C@@H](O)[C@@H](O)[C@@H]2[C@@H]3C(=O)N(CC)C(=O)[C@@H]3CC[C@@H]12	-0.0886	0.398 (inactive)	-0.621 (inactive)	-0.538 (inactive)	-0.331 (inactive)	-0.823 (inactive)	-0.145 (inactive)	-0.325 (inactive)	-0.423	-0.105	-0.359 (inactive)	0.482	0.518	0.443 (inactive)
C[C@@H]1CC[C@H]2C(=O)O[C@H](COc3ccc(C(C)(C)C)cc3)CN2[C@H]1c1ccc(Br)cc1	0.182	0.789 (inactive)	0.837 (inactive)	0.702 (inactive)	0.18 (inactive)	1.71 (inactive)	-0.474 (inactive)	-0.438 (inactive)	1.12	-0.0118	-0.418 (inactive)	0.769	-0.407	1.23 (inactive)
CO[C@@H]1COC(=O)CC=C[C@@H](C)[C@@H]2C=C[C@H](O)[C@@H](COC(=O)[C@H](C)NC(=O)CC=C[C@H]1C)O2	0.592	-0.0997 (inactive)	0.945 (inactive)	-1.15 (inactive)	-0.786 (inactive)	-1 (inactive)	0.574 (inactive)	-0.637 (inactive)	1.61	-0.102	0.78 (inactive)	0.437	-0.117	-3.61 (inactive)
CCOC(=O)CCN1C(=O)[C@H]2[C@H]3[C@H](O)[C@H](O)CC(=NOC[C@@H](O)COCc4ccco4)[C@@H]3CC[C@H]2C1=O	-0.454	0.846 (inactive)	-1.27 (inactive)	0.318 (inactive)	-0.0121 (inactive)	0.176 (inactive)	-0.153 (inactive)	0.324 (inactive)	-0.8	-0.124	-0.159 (inactive)	0.807	1.93	-0.692 (inactive)
CC(CCN1CCCCc2nc(C)c(C)cc21)=NOC(C)CN1CCCc2nc(C)c(C)cc21 (centres undefined)	-0.0636	-0.0975 (inactive)	-0.542 (inactive)	0.333 (inactive)	1.03 (inactive)	0.325 (inactive)	0.529 (inactive)	-0.936 (inactive)	-0.0794	1.56	0.829 (inactive)	0.731	0.507	-10.5 (active)
O=C1[C@H]2[C@H]3[C@H](O)[C@H](O)CC(=NOCc4ccccc4)[C@H]3CC[C@H]2C(=O)N1C[C@@H]1CCCO1	0.648	0.243 (inactive)	0.18 (inactive)	-0.279 (inactive)	0.696 (inactive)	-0.485 (inactive)	-0.359 (inactive)	-0.103 (inactive)	-0.323	-0.0773	-0.344 (inactive)	0.567	0.319	-1.68 (inactive)
Cc1ccc(S(=O)(=O)N[C@@H]2COC(=O)[C@H](C)COC(=O)CC=C[C@H]2C)cc1	0.285	0.773 (inactive)	0.222 (inactive)	0.576 (inactive)	-0.601 (inactive)	1.3 (inactive)	-0.0401 (inactive)	-1.2 (inactive)	0.242	-0.13	-0.396 (inactive)	-0.152	-0.18	-0.424 (inactive)
COC(=O)CC=C[C@@H](C)[C@H](OC)c1ccccc1Br	-0.327	-1.15 (inactive)	-0.397 (inactive)	-2.6 (inactive)	-0.655 (inactive)	0.791 (inactive)	0.25 (inactive)	-0.129 (inactive)	0.0866	-0.241	-0.575 (inactive)	-0.412	0.805	-0.0487 (inactive)
O=C1C2=CC[C@H]3C(=O)N(Cc4ccc5c(c4)OCO5)C(=O)[C@H]3[C@H]2[C@H](O)[C@@H]2O[C@H]12	-0.522	-0.105 (inactive)	-0.677 (inactive)	-0.907 (inactive)	0.0578 (inactive)	-0.491 (inactive)	0.166 (inactive)	0.0632 (inactive)	-1.49	-0.381	0.225 (inactive)	0.0823	1.68	-0.229 (inactive)
COc1ccc(OC[C@H]2Cc3c(-c4ccccc4)nc4c(c3CO2)CN(CCOc2ccccc2)CC4)cc1	-0.376	-2.37 (inactive)	-0.0593 (inactive)	-3.16 (inactive)	-0.765 (inactive)	-0.314 (inactive)	-1.17 (inactive)	-0.458 (inactive)	0.578	-0.111	1.22 (inactive)	0.71	-1.34	-2.66 (inactive)
CO[C@@H]1COC(=O)[C@@H]2CCCN2C(=O)[C@@H](C)COC(=O)[C@H](COCc2ccccc2)NC(=O)CC=C[C@H]1C	-0.327	0.185 (inactive)	-0.722 (inactive)	-0.241 (inactive)	-0.455 (inactive)	0.549 (inactive)	-0.489 (inactive)	-1.98 (inactive)	-0.228	-0.153	-0.33 (inactive)	0.0728	-0.67	-0.767 (inactive)
CC(C)=NOCc1ccc(-c2cc(-c3ccccc3)no2)cc1	-0.503	0.288 (inactive)	-0.284 (inactive)	0.21 (inactive)	-0.446 (inactive)	-0.194 (inactive)	0.302 (inactive)	0.387 (inactive)	-0.424	0.103	-0.191 (inactive)	-0.0722	0.382	0.736 (inactive)
C[C@H]1CC[C@@H](C(=O)O)N[C@@H]1c1ccc(C#CCN(C)C)cc1	0.378	-1.07 (inactive)	0.584 (inactive)	0.666 (inactive)	-0.458 (inactive)	-0.191 (inactive)	0.554 (inactive)	0.15 (inactive)	0.22	0.256	0.908 (inactive)	0.512	-0.0492	-1.16 (inactive)
O=C1[C@H]2[C@H]3[C@H](O)[C@H](O)CC(=NOCc4ccccc4)[C@H]3CC[C@H]2C(=O)N1c1cccc(Oc2ccccc2)c1	1.44	-0.47 (inactive)	0.968 (inactive)	-0.278 (inactive)	-0.131 (inactive)	-0.0244 (inactive)	0.416 (inactive)	-0.482 (inactive)	0.564	-0.193	0.297 (inactive)	0.723	-0.835	-1.3 (inactive)
CC[C@@H](c1ccccc1)n1c(=O)n2n(c1=O)[C@H]1[C@H](O)[C@@H]3O[C@@H]3C(=NOCC=C(C)CCC=C(C)C)[C@H]1CC2	-0.301	0.11 (inactive)	-0.16 (inactive)	0.0031 (inactive)	-0.261 (inactive)	1.01 (inactive)	-0.271 (inactive)	-1.98 (inactive)	-0.451	-0.141	0.17 (inactive)	0.4	-0.444	-3.96 (inactive)
CC(=O)OC[C@H]1O[C@H](C#CCCCc2ccccc2)C=C[C@@H]1OC(C)=O	-0.22	-2.31 (inactive)	-4.16 (inactive)	-0.791 (inactive)	-0.0569 (inactive)	0.291 (inactive)	0.387 (inactive)	-0.0416 (inactive)	-2.47	0.072	1.05 (inactive)	0.505	-0.107	-5.95 (inactive)

Reference: PubChem BioAssay
